Among the data in PubChem BioAssay (NCI) are growth values, retold here.

Structures are written as SMILES. About 83,000 compounds went through this panel and 20% of them were active in at least one assay; those are over-represented in the sample as a whole.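 Assay: single dose, 48 h. Readout: percent growth (0 = no net growth; negative = cell death). Active: <10.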 A number with no mark means an inactive call. The source made the active and inactive calls.

For the test, the system named is U251 CNS. Put plainly: NCI-60 one-dose screen, 48 h (100 = growth as untreated, 0 = no growth, -100 = all killed). The note with it: 10 µM unless noted. Here is the method: Growth inhibition of the U251 human tumor cell line is measured as a screen for anti-cancer activity. Cells are grown in 96 well plates and exposed to the test compound for 48 hours. Compounds are tested at a single concentration, which is 10^-5 M for most compounds. The reported endpoint is percent growth (GI% or GIPRCNT), where numbers from 0 - 100% represent growth inhibition, and numbers from -100% - 0 represent cell death. For example, a value of 40 represents 60% growth inhibition. A value of 0 means no net growth occurred over the course of the experiment. A value of -40 indicates 40% of cells at the beginning of the experiment died by the end of the experiment. A value of -100 means all cells are dead at the end of the experiment.
NCI-60 Human Tumor Cell Lines Screen was performed using the standard one-dose NCI protocol, which is described in more detail at https://dtp.cancer.gov/discovery_development/nci-60/default.htm.
Compounds with GIPRCNT values below 10 were considered active. Activity score was based on GIPRCNT using the following formula: […]
Score is 0 for GIPRCNT values of 100 or above, 50 for GIPRCNT values of 0, and 100 for GIPRCNT values of -100.
Regarding `Nc1c(Br)cc([N+](=O)[O-])cc1[N+](=O)[O-]`, the growth was 101%.

Regarding `O=C1NC(=O)C(Cc2ccccc2)(Cc2ccccc2)C(=O)N1`, the growth was 102%.

Consider `COc1ccc2c(c1)NC1=C(C(=O)OC1)C2c1cc(OC)c(OC)c(OC)c1` (stereo not given), for which the growth is 5.77% (active).

In the case of `CCOc1c(Cl)cc(CNC(C)C(O)c2ccccc2)cc1OC` (stereo not given), the growth is 34.3%.

Turning to `N#[N+]c1cnc([O-])[nH]c1=O`, the growth was 98.3%.

Turning to `O=C(N/N=C/c1ccc([N+](=O)[O-])o1)c1cc([N+](=O)[O-])cc([N+](=O)[O-])c1O`, the growth was 91.8%.

In the case of `[O]=[Sn]([CH]1CCCCC1)[CH]1CCCCC1`, the growth was -85.2% (active).

Take `Oc1ccc(Br)cc1CN1CCN(Cc2ccc(Cl)cc2)CC1`: the growth is 48.9%.

Turning to `c1ccc2nc(OCCN3CC3)ccc2c1`, the growth was 85.1%.

On to `Cc1cc(N(CCCl)CCCl)ccc1C=Nc1ccc2ccccc2c1`, for which the growth is 63%.

For `C[CH2][Pb]([CH2]C)([CH2]C)[O]C(=O)COc1ccccc1`, the growth is -1.93% (active).

`CC(N)Cc1ccc(O)cc1` (stereo not given): the growth is 106%.

As to `CC1(C)N=C(N)N=C(N)N1c1ccc(CCCCc2ccc(S(=O)(=O)F)cc2)c(Cl)c1`, the growth is 9.69% (active).

With `Oc1c(Br)cc(Br)cc1Br.[Cu+2]`, the growth was 110%.

For the molecule `COC(C)(C)CCC[C@H](C)C/C=C/C(C)=C/C(=O)OC(C)C`, the growth was 95.9%.

Turning to `CNC(C)Cc1ccccc1` (stereo not given) (tested in a mixture with another compound), the growth was 89.9%.

Regarding `CC(/C=N/N=C(N)N)=N/N=C(N)N`, the growth was 89.6%.

For the molecule `CC(C)(NC(=O)c1nn(CCCCCF)c2ccccc12)c1ccccc1`, the growth is 84.4%.

In the case of `Cc1nnc([S-])s1.[Au+].c1ccc([PH+](c2ccccc2)c2ccccc2)cc1`, the growth was -59.9% (active).

Take `CCOC(=O)c1cnc(SCc2ccc(Cl)c(Cl)c2)nc1N1CC1`: the growth is 49%.

In the case of `CC1COC(=O)C1` (stereo not given), the growth is 102%.

Regarding `CNC(=O)Oc1cccc(N(C)C)c1`, the growth is 99.1%.

For `NC(Cc1ccc(O)cc1)C(=O)N/N=C/c1ccc(N(CCCl)CCCl)cc1` (stereo not given), the growth is 76.7%.

In the case of `CC(=O)Nc1ccc(C=C2C(=O)NC(=O)NC2=O)cc1`, the growth was 103%.

Regarding `CN=C(NN)NN`, the growth is 98.5%.

In the case of `NS(=O)(=O)c1nc[nH]c1[N+](=O)[O-]`, the growth is 119%.

Regarding `O=[N+]([O-])c1cccc([As]=[As]c2cccc([N+](=O)[O-])c2)c1` (stereo not given), the growth is -96.1% (active).

As to `CC(C)CCC[C@@H](C)[C@H]1CC[C@H]2[C@@H]3CC=C4C[C@@H](OC(=O)Cc5ccc(N(CCCl)CCCl)cc5)CC[C@]4(C)[C@H]3CC[C@]12C`, the growth is 109%.

`Nc1cccc2c1Oc1ccccc1O2`: the growth was 99.6%.

With `CC1(C)N=C(N)N=C(N)N1c1ccc(OCCCCNC(=O)c2ccc(S(=O)(=O)F)cc2)c(Cl)c1`, the growth is 57.2%.

On to `Nc1nc(N)c(-c2ccc(Cl)c(Cl)c2)c(/C=C/c2ccc(S(=O)(=O)F)cc2)n1`, for which the growth was 89.1%.

As for `C/C1=C/C(=O)O[C@@H]2C[C@@H](CC[C@H](C)/C=C\C=C\CC1)O[C@@](OCCc1ccccc1)([C@@H]1CSC(=O)N1)C2`, the growth is 16.4%.

Regarding `Cc1cc(NC(=O)NCCOc2ccc(N3C(N)=NC(N)=NC3(C)C)cc2Cl)ccc1S(=O)(=O)F`, the growth is 10.7%.

For the molecule `COc1cc(C2=NN(c3ccccc3)C(c3sc(N(CCCl)CCCl)nc3Cl)C2)cc(OC)c1OC` (stereo not given), the growth was 85.6%.

For the molecule `COc1ccccc1N1CCN(CCc2c[nH]c3cc4c(cc23)OCO4)CC1`, the growth is 85.4%.

On to `CCOC(=O)C1(c2ccccc2)CCN(CC(=O)c2ccc(NC(C)=O)cc2)CC1`, for which the growth is 99.2%.

Consider `CC(=O)[O][Hg][c]1nc2c(c(=O)n(C)c(=O)n2C)n1C`, for which the growth is 88.3%.

As to `COc1ccc(C(=O)c2ccc([As]=O)cc2)cc1` (stereo not given), the growth was -98.1% (active).

For `Oc1ccc(O)c2c1C1(Cl)C(Cl)=C(Cl)C2(Cl)C1(Cl)Cl`, the growth was 51.6%.

In the case of `N#CC(C#N)=Cc1ccc2ccccc2c1`, the growth is 104%.
